# Reference: PubChem BioAssay AID886 (National Center for Advancing Translational Sciences (NCATS), 2007)
# Values joined by “and” are separate entries in the source; they are usually repeats but may differ in a detail not shown here. Equal values may be shown once. Screen size: about 73,000 compounds; about 2,500 (3.4%) were called active. Not shown: some 7% with an inconclusive outcome. The sample as a whole holds a higher share of actives than the screen did. Unmarked numbers belong to inactive results. Calls come from the whole dose curve; as a rule, active = well fitted inhibition curve with a large enough effect; inconclusive = small, poorly fitted or top-dose-only effect; inactive = no such curve, though single readings can be large or run the other way.
# Target: 3-hydroxyacyl-CoA dehydrogenase type-2 (Homo sapiens) (UniProt Q99714)
# Assay: qHTS Assay for Inhibitors of HADH2 (Hydroxyacyl-Coenzyme A Dehydrogenase, Type II); note: nearly all actives have a fitted effect of over 60% in size
# Details: recombinant HADH2, NADH fluorescence, beta-hydroxybutyryl-CoA; series mostly up to 57.1 µM; activity change, negative = inhibition: at the top concentration
# Procedure, shortened: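 Buffer 100 mM Tris-HCl pH 9.0/0.01% Tween-20; HADH2 20 nM; NAD+ 1 mM; beta-hydroxybutyryl-CoA 90 uM (all final). 15 min cpd preincubation, RT.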
# % is set by controls: 0 for no effect and ±100 for the full control effect; potency is the fitted concentration of half-maximal effect.
# Chain of 3-hydroxyacyl-CoA dehydrogenase type-2 (Homo sapiens) (Q99714 whole entry, looked up): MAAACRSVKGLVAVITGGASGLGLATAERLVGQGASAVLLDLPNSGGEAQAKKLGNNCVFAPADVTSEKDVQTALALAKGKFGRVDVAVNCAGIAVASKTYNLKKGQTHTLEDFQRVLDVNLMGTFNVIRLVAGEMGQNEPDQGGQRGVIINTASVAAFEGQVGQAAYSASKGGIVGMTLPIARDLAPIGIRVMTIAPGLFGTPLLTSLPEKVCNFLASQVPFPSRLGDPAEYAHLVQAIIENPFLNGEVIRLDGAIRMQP
# Chain of 3-hydroxyacyl-CoA dehydrogenase type-2 (Homo sapiens) (Q99714 whole entry, looked up): as above
SMILES,Potency,"activity change, negative = inhibition"
N#Cc1cccc(-c2nc3cnc(N4CCNCC4)nc3n(C3CC3)c2=O)c1,,170%
CO[C@H]1COC(=O)CCC[C@@H](C)[C@H](OC)COC(=O)[C@@H](C)NC(=O)C/C=C\[C@@H]1C,,7.05% [at 11.4 µM]
Cc1cc(C(F)(F)F)nn1-c1nc(-c2ccco2)cc(C(F)(F)F)n1,,-14.2%
CCOC(=O)NCc1ccc2c(c1)OCO2,,0.436%
CS(=O)(=O)N1CCC2(CC1)CN(Cc1ccccc1)C2,,3.96%
Cc1nc(C)c(C(=O)Nc2cccc(C)c2C)o1,10 µM (active),
COc1ccc(CNC(=O)c2cc3c(=O)n4ccccc4nc3n(CC3CCCO3)c2=N)cc1 (stereo not drawn),,-24.1%
CC(C)N(CCNC(=O)c1ccc(-n2c(=O)c(=O)[nH]c3ccccc32)cc1)C(C)C,,-0.507%
COc1ccc(C(=O)N2CCC[C@@]3(CCN(C(=O)NC(C)C)C3)C2)cc1,,-3.04%
N#CC1=C(N)Oc2cc(O)ccc2C1C1CCCCC1 (stereo not drawn),,0.41%
CC(=O)OCCC(C)C,,-0.625%
Cc1cc(C)c2c(n1)nn1c(N3CCN(c4cccc(Cl)c4)CC3)cc(C)nc21,inactive,
N#C/C(=C\c1ccc(O)c(O)c1)C(N)=O,31.6 µM (active),
COc1cc(NC(=O)N2CCOCC2)cc(OC)c1,,5.67%
COc1ccc(C(=O)Nc2nncs2)c(OC)c1,,-22.5%
O=C(c1ccco1)N1CCC2(CC1)CCN(c1ncccn1)CC2,,-1.68%
COC(=O)C1(C)C=CCN1C(=O)c1ccccc1 (stereo not drawn),,5.4%
NS(=O)(=O)c1ccc(CCNC(=O)Nc2ccc(Cl)cc2)cc1,,16% [at 11.4 µM]
Cc1ccc(Br)cc1,,-4.88%
O=C1CC(c2cccc(Br)c2)C2=C(CCCC2=O)N1 (stereo not drawn),,1.13%
CS(=O)(=O)N1CCC2(CCN(c3ccncc3)CC2)CC1,,2.81%
Cc1ccccc1NC(=O)c1ccccc1,,-21.2%
CC(C)=CCC/C(C)=C/CO/N=C1/C[C@@H](O)[C@@H](O)[C@@H]2[C@@H]3C(=O)N(C(C)(C)C)C(=O)[C@H]3CC[C@H]12,,2.13% [at 11.4 µM]
CCCCCCc1ccc(O)cc1O,,-15.6%
Cc1cccc(C(=O)O)c1,,4.88%

SMILES,Potency,"activity change, negative = inhibition"
CC1CCCCN1CCCNC(=O)c1ccc(-n2c(=O)c(=O)[nH]c3ccccc32)cc1 (stereo not drawn),,-2.23%
COC(=O)[C@@]1(C)C=C[C@@H](Cc2ccccc2)N1C(C)=O,,2.32%
Cc1ccc2oc(=O)ccc2c1,,-5.29%
COC(=O)c1cccc(NC(=O)CSc2nc(C)cc(=O)[nH]2)c1,,-17.2%
O=C(O)c1ccc(Cl)c(S(=O)(=O)Nc2ccccc2Cl)c1,,0.423%
COC(=O)[C@@]1(Cc2ccccc2)[C@H]2c3cc(C(=O)N4CCCC4)n(Cc4ccc(C)o4)c3C[C@H]2CN1C(=O)c1ccccc1,,9.45%
CCc1ccc(NC(=O)CSc2nc3ccccc3c(=O)n2CCN2CCOCC2)cc1,,7.42%
CCCCn1c(SCC(=O)NCC2CCCO2)nc2ccc(N3CCOCC3)cc2c1=O (stereo not drawn),10 µM (active),
COC(=O)c1ccc2c(=O)n(CC3CCCO3)c(=S)[nH]c2c1 (stereo not drawn),,-4.1%
CC(C)c1ccc2c([Si](C)(C)C)c3c(nc2c1)-c1cccc(=O)n1C3,,34.4%
COc1ccc(-c2nc3cnc(OC)nc3n(Cc3ccc(F)cc3)c2=O)cc1,,2.45%
CCC[C@@H]1C[C@@]1(CCC)[C@@H](NC(=O)c1ccccc1)c1ccc(C(=O)OC)cc1,,-14.7%
CCOc1c(OC)cc(C2C(C#N)=C(N)Oc3n[nH]c(-c4ccncc4)c32)cc1OC (stereo not drawn),10 µM (active),
NC(=O)CSC1=Nc2ccccc2C2=NC(CCC(=O)NCc3ccc(F)cc3)C(=O)N12 (stereo not drawn),31.6 µM (active),
COc1ccc(N2CCN(C3CC(=O)N(c4ccc5c(c4)OCCO5)C3=O)CC2)cc1 (stereo not drawn),,8.93%
N[C@H](C(=O)O)c1ccc(C(=O)O)c(O)c1,31.6 µM (active),
CC(C)NC(=O)N1CC[C@@]2(CCCN(C(=O)c3cccc(F)c3)C2)C1,inactive,
CCC(=O)Nc1sc(C(=O)N2CCCCC2)c(C)c1C#N,,-0.224%
O=C(O)c1ccc(-n2cccc2)cc1O,,-14.7%
CC1CCN(C(=O)CSc2ccc3nnc(-c4cccc(F)c4)n3n2)CC1,,1.29%
COc1ccc(-c2[nH]nc3c2C(c2ccncc2)C(C#N)=C(N)O3)cc1 (stereo not drawn),,-18.9%
COC(=O)C(C)Sc1ccc2nnc(-c3cccc(F)c3)n2n1 (stereo not drawn),12.6 µM (active),
Oc1cc2c(cc1O)CN(C(=S)NCCc1ccc(Cl)cc1)CCC2,1.58 µM (active) and 631 nM (active),
FC(F)(F)c1cc(-c2ccco2)nc(N2CCOCC2)n1,,1.09%
CN1CCc2nc(-c3ccccc3)c(-c3ccccc3)cc2C1,,-8.44% [at 11.4 µM]

SMILES,Potency,"activity change, negative = inhibition"
O=C(O)[C@@H](S)[C@H](S)C(=O)O,1 µM (active),
CC(NCCO)C(=O)C12CC3CC(CC(C3)C1)C2 (stereo not drawn),31.6 µM (active),
COC(=O)[C@@H]1[C@H]2C[C@H]3c4[nH]c5cc(OC)ccc5c4CCN3C[C@@H]2C[C@@H](OC(=O)c2cc(OC)c(OC)c(OC)c2)[C@@H]1OC,inactive,
Cc1nc2c(c(=O)n1Cc1ccco1)c1nc3ccccc3nc1n2Cc1ccccc1,25.1 µM (active),
CCOC(=O)c1cc2n(c1C)-c1ccccc1C2=O,,5.2%
CCOC(=O)CCc1c(C)c2ccc(OCc3nn[nH]n3)c(C)c2oc1=O,25.1 µM (active),
CCN(CC)CCCCn1c(-c2ccccc2)nc2c(N3CCOCC3)nc(C)nc21,,-22.3%
CCCN(C/C=C\I)[C@@H]1CCc2cccc(O)c2C1,,-1.63%
c1cnn(-c2cc(N3CCOCC3)ncn2)c1,,6.49%
CC(C)[C@H](CO)Nc1nc(Nc2cc(N)cc(Cl)c2)c2ncn(C(C)C)c2n1,,-27.7%
Cc1csc(NC(=O)CN2CCCCCC2)n1,,-0.72%
CCN1C(=O)/C(=C\N2CCN(c3ccccc3)CC2)SC1=S,,-0.798%
O=C(Oc1cccnc1)c1cc2ccccc2oc1=O,20 µM (active),
Cn1c(=O)c2c(nc(CN3CCOCC3)n2Cc2ccccc2)n(C)c1=O,,6.36%
COc1cccc(-c2nc(Nc3ccncc3)c3ccccc3n2)c1,,9.47%
CCCC(=O)Nc1cccc(-c2cn3ccsc3n2)c1,,5.86%
COC(=O)C1=CN(C)C=C(C(=O)OC)C1c1ccc(Cl)cc1Cl,,16.3%
COc1ccc(CNc2ncnc3ccc(-c4cccnc4)cc23)c(OC)c1,,-13.9%
Cn1c(C(=O)N2CCC(C(N)=O)CC2)cc2c(=O)n(C)c3ccccc3c21,,7.8%
Cc1nc2nc(SCC(=O)NCc3ccco3)nn2c(C)c1Cc1ccccc1,,-3.96%
CCCc1nc2ccccc2c(=O)n1/N=C/c1ccc(O)c(O)c1,,3.33%
CCCN1C2=C(C(=O)CCC2)C(c2ccc(O)c(Br)c2)C2=C1CCCC2=O,15.8 µM (active),
C[C@H]1CC[C@H](C(=O)O)N[C@@H]1c1ccc(C#Cc2ccccc2)cc1,,4.48% [at 11.4 µM]
CCCCC[C@H](O)CCCC(=O)O,,0.156%
CC(=O)N1CCC2(CC1)CCN(c1ccncc1)CC2,,-5.97%

SMILES,Potency,"activity change, negative = inhibition"
C1=C(N2CCOCC2)/C(=C/c2nc3ccccc3[nH]2)CC1,3.98 µM (active),
O=C(Nc1cccnc1)c1ccc2c(c1)OCO2,,-0.811%
CC(C)NC[C@H](O)c1ccc2ccccc2c1,inactive,
COc1cccc(Cn2c(=O)c(-c3ccccc3)nc3cnc(OC)nc32)c1,,2.81%
CCOc1ccccc1C1C(C(=O)OC)=CN(C)C=C1C(=O)OC,31.6 µM (active),
Cc1cccc(NC(=O)CSc2nc3c(c(=O)[nH]2)CCC3)c1C,,2.6%
Cc1ccc(-c2nn(CC(C)(C)C)c3ncnc(N)c23)cc1,,2.11%
C[C@@H](C(=O)Nc1ccc2ccccc2c1)[C@@H]1C[C@@]1(C)[C@@H](NC(=O)c1cccnc1)c1ccccc1,,3.59%
COC(=O)C1(Cc2ccccc2)C=C2C(=C(C)C(=O)C2C)CN1 (stereo not drawn),,-6.45%
O=C(CNCCO)NC12CC3CC(CC(C3)C1)C2,,5.37%
CC(=O)/C(=N\N=C(N)N)c1ccccc1,,5.03% [at 11.4 µM]
CCOC(=O)c1[nH]c2ccc(OC)cc2c1NC(=O)N1CCOCC1,25.1 µM (active),
CCCn1c(-c2ccc(F)cc2)nc2c(NC3CCN(Cc4ccccc4)C3)nc(C)nc21 (stereo not drawn),,-21.3%
O=C(CS(=O)(=O)Cc1ccccc1)NCC1CCCO1 (stereo not drawn),,3.24%
c1coc(-c2nc3nc4ccccc4n3nc2-c2ccco2)c1,,-23.9%
Cc1cc2nc3c(=O)[nH]c(=O)nc-3n(C[C@H](O)[C@H](O)[C@H](O)CO)c2cc1C,,-15.5%
COc1ccc(OC)c(C(=O)CSc2nnc(-c3cccs3)o2)c1,25.1 µM (active),
CCCc1[nH]nc2c1C(C1CC=CCC1)C(C#N)=C(N)O2 (stereo not drawn),,-5.39%
Cc1cccn2c(=O)c3cc(C(=O)N4COCC4(C)C)n(C)c3nc12,25.1 µM (active),
CCn1c(CNC(=O)c2ccc(OC)c(OC)c2)nnc1SCC(=O)Nc1ccccc1,,17.2%
Cc1cccc(-n2c(N)c(C(=O)N3CCN(C)CC3)sc2=S)c1,0.631 µM (active),
COCCNc1cc(-c2c(C)noc2C)ncn1,,2.69%
Cc1nc2nc(COc3ccccc3)[nH]n2c(=O)c1Cc1ccccc1,,1.89%
